Pf growth 96h = P. falciparum growth inhibition at 96 hours | P. falciparum luciferase reporter growth, 96 h | Potency, µM (top dose mostly 28.7 µM), for the others: at the top dose activity change, negative = inhibition, actives largely listed as inhibitors | 6.9% of 320,000 active | AID 504834; note: potency is the fitted concentration of half-maximal effect
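Parasite growth measured via integrated firefly luciferase reporter in P. falciparum. Infected erythrocytes at 2% hematocrit, 0.05% parasitemia final were treated 96 hours at 37 C under 5% CO2, and luminescence was read.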
HCMV antiviral = human cytomegalovirus inhibition. HFF cells, HCMV-luciferase reporter, 72 h; hits give low values. activity change, negative = inhibition, % at 57.5 µM. 4.5% of 410,000 active; in the data active = activity change below about -60%; inconclusive = no clear call, values can overlap the other calls; inactive = above about -39%
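Two-dose cell screen: HFF monolayers treated with compounds and infected with luciferase-expressing HCMV at 1 PFU/cell, 72 h at 37C, then lysed for luciferase measurement.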
MARV entry inh = blocks Marburg virus binding to or entry into cells | 1.8% of 300,000 active | Potency, µM (titrated, usually from 37.8 µM), for inactives: at the top dose activity change, negative = inhibition, most hits filed as inhibitors | Marburg virus pseudotyped entry inhibition, cell reporter; calls by dose curve; tested in HEK293 cells; note: potency is the fitted concentration of half-maximal effect
HCV inhibitor = blocks hepatitis C virus; AID 651820; Potency, µM (series often up to 41.8 µM), for the others: top-dose activity change, negative = inhibition, most hits filed as inhibitors; 3.4% of 340,000 active; Huh7.5.1 HCVcc-Cre infection, luciferase reporter, 44 h; note: potency is the fitted concentration of half-maximal effect
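Infectious HCVcc-Cre (~0.5 moi) was added to cells just after compound, with cells seeded 4 h earlier at 1,000 per well. Luciferase activity after 44 h culture reported infection; substrate was incubated 15 min at room temperature before reading.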
Lassa entry inh = inhibitors of Lassa virus binding or cell entry. 1.2% of 300,000 active. AID 540256. Potency, µM (series often up to 37.9 µM), for the others: at the highest dose activity change, negative = inhibition, hits mostly inhibitors. Lassa virus pseudotype entry inhibition, cell reporter; calls by dose curve; tested in HEK293 cells; note: potency is the fitted concentration of half-maximal effect; nearly all actives have a fitted effect of over 50% in size
Pf growth 48h = P. falciparum growth inhibition at 48 hours (one generation); 5.9% of 310,000 active; P. falciparum luciferase growth in erythrocytes, 48 h; Potency, µM (highest dose often 28.7 µM), for the others: at the highest dose activity change, negative = inhibition, actives largely listed as inhibitors; note: potency is the fitted concentration of half-maximal effect
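Firefly luciferase activity from engineered P. falciparum reports growth; inhibitors lower the luminescent signal. Cultures contained 2% hematocrit erythrocytes at 0.1% final parasitemia.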
* = called active by the depositor; i = inactive; ? = inconclusive; nt = no result shown; [ ] = dose if it differs, or a comment. Shown are actives, neighbours in structure and some others; about 14% of the full set was active somewhere. Unless noted, calls come from the whole dose curve; as a rule, active = well fitted inhibition curve with a large enough effect; inconclusive = small, poorly fitted or top-dose-only effect, or another doubt; inactive = no such curve, though single readings can be large or run the other way. % is set by controls: 0 for no effect and ±100 for the full control effect.

SMILES	Pf growth 96h	HCMV antiviral	MARV entry inh	HCV inhibitor	Lassa entry inh	Pf growth 48h
CCC(=O)N1CCc2cc(S(=O)(=O)CCC(=O)N3CCN(c4cccc(C)c4C)CC3)ccc21	nt	13	1%[46.1 µM]	nt	15%[46.1 µM]	nt
COc1ccccc1CN1CC(C(=O)N(Cc2cnn(C)c2)C(C)C)CCC1=O (stereo not drawn)	40%	-4	-21%[46.1 µM]	?	18%[46.1 µM]	4%
O=C([C@H](Cc1ccccc1)NS(=O)(=O)c1ccc(Cl)cc1)N1CC[C@@]2(O)CCCC[C@H]2C1	?	-37	-27%	-5%	?	13µM*
N=c1n(CC(=O)c2cccc([N+](=O)[O-])c2)c2ccccc2n1Cc1ccccc1	15%	-39	?	?	nt	?
O=[N+]([O-])c1ccccc1Sc1nccn1Cc1ccccc1	3.3µM*	-21	1%	?	7%	7%
O=C(NNc1c2ccccc2nc2ccccc12)c1ccccc1O	10µM*	-22	?	8.9µM*	?	?
CN1CCN(Cc2cc(Cl)c3cccnc3c2OC(=O)c2cccs2)CC1	?	?	?	?	-22%	?
COc1ccc([C@H]2C[C@@H](n3cc(-c4ccc(F)cc4)nn3)[C@H](O)CN2C(=O)C2CCCCC2)cc1	nt	6	nt	nt	17%[46.1 µM]	nt
CCN(CC)S(=O)(=O)c1ccc2c(c1)N(CC(=O)N1CCN(c3ccccc3F)CC1)C(=O)CO2	nt	-17	?	nt	-1%[46.1 µM]	nt
OC[C@H]1O[C@H](c2nc(-c3nc(-c4cccc(-n5cccc5)c4)no3)cs2)C[C@@H]1O	nt	-32	nt	nt	nt	nt
O=C(O)/C=C\c1cnc[nH]1	nt	nt	4%	nt	nt	nt
CC(=O)C1=C(c2cccc([N+](=O)[O-])c2)N(C(C)=O)n2c(C)nnc2S1	?	-93*	?	?	?	?
CC(C)(C)c1ccc(O[C@@H]2[C@H](O)CO[C@@H]2C=CC#Cc2ccccc2)cc1	nt	nt	-9%[14.2 µM]	nt	nt	nt
COc1cc(/C=C\C(=O)NCc2ccc3[nH]c(C)cc3c2)cc(OC)c1OC	13µM*	19	4%	-28%[8.37 µM]	-6%	12µM*
Oc1ccc(N=Nc2c(O)ccc3ccccc23)cc1	?	-9	?	14µM*	?	?
Cc1ccc(C(=O)Nc2ccc(C)c(S(=O)(=O)Nc3ccccc3Cl)c2)s1	4%	?	-29%	10µM*	5.2µM*	-8%
CC1CCN(C(=O)c2cnn(-c3cccc(Cl)c3)c2C2CCN(C(=O)OC(C)(C)C)CC2)CC1	nt	2	nt	nt	?	nt
Cc1ccccc1OCCn1c(=O)sc2ccccc21	1%	-34	?	-5%	-1%	13µM*
COc1ccc(CCNC(=O)C2CCCN(S(=O)(=O)c3cnc[nH]3)C2)cc1OC (stereo not drawn)	13µM*	17	nt	13%	nt	nt
COCCSc1ccccc1C(=O)Nc1cc([N+](=O)[O-])ccc1OC	?	-12	nt	7.9µM*	nt	-4%
CCn1c(/C=C\c2ccccc2C)nc2ccccc2c1=O	27%	-9	nt	?	nt	?
Cn1nc(C(F)(F)F)c2cc(C(=O)Nc3ccc(C(F)(F)F)cc3)sc21	?	-106*	?	?	?	6.6µM*
COc1cc(NC(=O)NNC(=O)c2cc3occc3n2C)cc(OC)c1OC	29%	1	nt	6%	nt	15%
CC(C)[C@H](CO)N(Cc1cccc(F)c1)c1nc(Nc2cccc(Cl)c2)c2ncn(C(C)C)c2n1	?	22	nt	?	nt	12µM*
CNc1nc(-c2ccc([N+](=O)[O-])cc2)cs1	i	-74*	2%[46.1 µM]	-13%	18%	138%
SMILES	Pf growth 96h	HCMV antiviral	MARV entry inh	HCV inhibitor	Lassa entry inh	Pf growth 48h
O=C(NCc1cccnc1)c1cc(C2CCCCN2S(=O)(=O)c2ccc(F)cc2F)on1 (stereo not drawn)	nt	-12	nt	nt	nt	nt
COc1ccc(NS(=O)(=O)c2cccc(C(=O)N/N=C/c3cn(-c4ccccc4)nc3-c3ccccc3)c2)cc1	21%	-22	nt	?	nt	?
COc1cccc(NC(=O)CN(C)C(=O)c2cccc(S(=O)(=O)Nc3ccccc3OC)c2)c1	?	23	-14%	-13%	-10%	13µM*
Cn1c(CCNC(=O)c2cccs2)nnc1SCC(=O)Nc1nc(-c2ccccc2)cs1	14%	45	28%	7%	-14%	7.4µM*
COc1ccc(OC)c(C(=O)CN2C(=O)N(c3ccc(C)cc3)S(=O)(=O)c3ccccc32)c1	nt	-4	nt	nt	-1%[46.1 µM]	nt
Cc1nn(-c2ccc(N3CCCC3)nn2)c(C)c1CCC(=O)NCc1ccccc1F	nt	?	nt	nt	4%[46.1 µM]	nt
O=C(ON=C1CCSCC1)c1ccccc1	nt	1	14%	-10%	?	nt
C/C(=N\NC(=O)COc1ccc(C)cc1Br)c1cc([N+](=O)[O-])cs1	?	-81*	?	8.9µM*	?	?
CCOC(=O)c1c(CN(CC)CC)oc2cc(Br)c(O)cc12	?	19	1%	10µM*	nt	nt
Fc1ccc(NC(=S)NN=Cc2ccccc2Cl)cc1	nt	-16	?	-28%	-10%[46.1 µM]	nt
Cn1c(Cl)nc2ccccc21	14%	32	2%	-4%	13%	5%
O=C(NNc1c2ccccc2nc2ccccc12)c1ccccc1Cl	?	-25	nt	4.5µM*	nt	?
CCN(CC(=O)Nc1ccc(NC(C)=O)cc1)C(=O)/C=C/c1cn(-c2ccccc2)nc1-c1cccs1	?	-28	-17%	?	?	?
CC(C)=N/N=C1\NC(=O)C(C)S1 (stereo not drawn)	1.2µM*	-30	nt	17%	nt	4.7µM*
CCc1ccc(CN(C)CC(=O)Nc2ccc(S(=O)(=O)N3CCOCC3)cc2)cc1	?	0	nt	-16%	nt	10µM*
Oc1c(Br)cc(Br)cc1CNc1cccc2cccnc12	?	98	nt	0%	nt	?
O=C(Cc1ccccc1)NN=Cc1ccccc1	nt	-1	2%	0%	12%[46.1 µM]	nt
O=C(Nc1ccc2nc([C@H]3C[C@H](O)[C@@H](CO)O3)[nH]c2c1)NC(c1ccccc1)c1ccccc1	nt	-6	nt	nt	nt	nt
C[C@H](CO)N1C[C@H](C)[C@@H](CN(C)S(=O)(=O)c2ccc(-c3ccccc3)cc2)OCc2cn(nn2)CCCC1=O	nt	-3	nt	nt	nt	nt
CCOC(=O)c1ccccc1Nc1cc(C)nc2nc(-c3ccco3)nn12	nt	44	nt	nt	?	nt
